Data reported in PubChem BioAssay AID1159580 (chemical genetic matrix, 2015).
The campaign covered roughly 5,500 compounds. About 2,000 (36%) were called active. Not shown: some 18% with an inconclusive outcome. No stated cut-off is given here; in the data, active means normalized growth mostly below about 0.91 (no sharp cut-off); inconclusive means no clear call, values can overlap the other calls; inactive means mostly above about 0.92. This is one part of the list.

Assay: chemical genetic growth profiling, strain panel (AID 1159580);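 further: tested at 20 µM; growth read once vehicle control cultures reached saturation at 30 °C; 1 = growth at the plate median or of vehicle wells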
Conditions: growth OD

Measured: normalized growth

COc1ccc2c(c1)CCC1C2CC[C@@]2(C)C1CC[C@@H]2O (some centres not stated)
inactive: S. cerevisiae deletion strains, locus YKL068W, stronger effect = lower value 0.944 | S. cerevisiae deletion strains, locus YKR026C, strain gcn3, stronger effect = lower value 0.969 | S. cerevisiae deletion strains, locus YKR091W, strain srl3, stronger effect = lower value 0.968 | S. cerevisiae deletion strains, locus YLL041C, strain sdh2, stronger effect = lower value 0.973 | S. cerevisiae deletion strains, locus YLR102C, strain apc9, stronger effect = lower value 0.951 | S. cerevisiae deletion strains, locus YLR370C, strain arc18, stronger effect = lower value 0.959 | S. cerevisiae deletion strains, locus YLR371W, strain rom2, stronger effect = lower value 0.925 | S. cerevisiae deletion strains, locus YLR384C, strain iki3, stronger effect = lower value 1.02 | S. cerevisiae deletion strains, locus YML016C, strain PPZ1, stronger effect = lower value 0.977 | S. cerevisiae deletion strains, locus YML124C, strain tub3, stronger effect = lower value 0.934 | S. cerevisiae deletion strains, locus YMR125W, strain sto1, stronger effect = lower value 0.938 | S. cerevisiae deletion strains, locus YMR129W, stronger effect = lower value 0.961 | S. cerevisiae deletion strains, locus YMR231W, strain pep5, stronger effect = lower value 0.963 | S. cerevisiae deletion strains, locus YNL183C, strain NPR1, stronger effect = lower value 0.838 | S. cerevisiae deletion strains, locus YNL209W, strain ssb2, stronger effect = lower value 0.934 | S. cerevisiae deletion strains, locus YNL248C, strain rpa49, stronger effect = lower value 0.915 | S. cerevisiae deletion strains, locus YNL322C, strain KRE1 (second series), stronger effect = lower value 0.907 | S. cerevisiae deletion strains, locus YNR049C, strain mso1, stronger effect = lower value 0.984 | S. cerevisiae deletion strains, locus YOL012C, strain htz1 1.54 | S. cerevisiae deletion strains, locus YOR001W, strain rrp6, stronger effect = lower value 0.893 | S. cerevisiae deletion strains, locus YOR061W, strain CKA2, stronger effect = lower value 0.965 | S. cerevisiae deletion strains, locus YOR069W, strain VPS5, stronger effect = lower value 0.968 | S. cerevisiae deletion strains, locus YOR080W, strain dia2, stronger effect = lower value 0.98 | S. cerevisiae deletion strains, locus YOR231W, strain MKK1, stronger effect = lower value 0.883 | S. cerevisiae deletion strains, locus YOR270C, strain vph1, stronger effect = lower value 1.01 | S. cerevisiae deletion strains, locus YPL256C, strain CLN2, stronger effect = lower value 0.878 | S. cerevisiae deletion strains, locus YPR141C, strain kar3, stronger effect = lower value 0.967
active: S. cerevisiae deletion strains, locus YJR075W, strain HOC1, stronger effect = lower value 0.705 | S. cerevisiae deletion strains, locus YKL009W, strain mrt4, stronger effect = lower value 0.685 | S. cerevisiae deletion strains, locus YKL085W, strain MDH1 (second series), stronger effect = lower value 0.853 | S. cerevisiae deletion strains, locus YKL085W, strain MDH1, stronger effect = lower value 0.853 | S. cerevisiae deletion strains, locus YKL160W, strain elf1, stronger effect = lower value 0.829 | S. cerevisiae deletion strains, locus YKL190W, strain CNB1, stronger effect = lower value 0.843 | S. cerevisiae deletion strains, locus YKR001C, strain vps1, stronger effect = lower value 0.359 | S. cerevisiae deletion strains, locus YLL001W, strain dnm1, stronger effect = lower value 0.838 | S. cerevisiae deletion strains, locus YLL026W, stronger effect = lower value 0.902 | S. cerevisiae deletion strains, locus YLR027C, strain aat2, stronger effect = lower value 0.816 | S. cerevisiae deletion strains, locus YLR039C, strain RIC1, stronger effect = lower value 0.351 | S. cerevisiae deletion strains, locus YLR058C, strain SHM2, stronger effect = lower value 0.879 | S. cerevisiae deletion strains, locus YLR113W, strain HOG1, stronger effect = lower value 0.816 | S. cerevisiae deletion strains, locus YLR221C, strain rsa3, stronger effect = lower value 0.808 | S. cerevisiae deletion strains, locus YLR258W, strain gsy2, stronger effect = lower value 0.892 | S. cerevisiae deletion strains, locus YLR262C, strain YPT6 (second series), stronger effect = lower value 0.505 | S. cerevisiae deletion strains, locus YLR262C, strain YPT6, stronger effect = lower value 0.293 | S. cerevisiae deletion strains, locus YLR268W, strain sec22, stronger effect = lower value 0.818 | S. cerevisiae deletion strains, locus YLR320W, strain mms22, stronger effect = lower value 0.722 | S. cerevisiae deletion strains, locus YLR330W, strain CHS5, stronger effect = lower value 0.748 | S. cerevisiae deletion strains, locus YLR342W, strain FKS1 (second series), stronger effect = lower value 0.398 | S. cerevisiae deletion strains, locus YLR342W, strain FKS1, stronger effect = lower value 0.781 | S. cerevisiae deletion strains, locus YLR357W, strain rsc2, stronger effect = lower value 0.852 | S. cerevisiae deletion strains, locus YLR418C, strain cdc73, stronger effect = lower value 0.381 | S. cerevisiae deletion strains, locus YML032C, strain rad52, stronger effect = lower value 0.696 | S. cerevisiae deletion strains, locus YML120C, strain ndi1, stronger effect = lower value 0.896 | S. cerevisiae deletion strains, locus YMR058W, strain fet3, stronger effect = lower value 0.872 | S. cerevisiae deletion strains, locus YMR078C, strain ctf18, stronger effect = lower value 0.867 | S. cerevisiae deletion strains, locus YMR205C, strain PFK2, stronger effect = lower value 0.697 | S. cerevisiae deletion strains, locus YMR223W, strain ubp8, stronger effect = lower value 0.728 | S. cerevisiae deletion strains, locus YMR263W, strain SAP30, stronger effect = lower value 0.785 | S. cerevisiae deletion strains, locus YMR307W, strain GAS1, stronger effect = lower value 0.237 | S. cerevisiae deletion strains, locus YNL067W, strain RPL9B, stronger effect = lower value 0.791 | S. cerevisiae deletion strains, locus YNL071W, strain lat1, stronger effect = lower value 0.468 | S. cerevisiae deletion strains, locus YNL128W, strain TEP1, stronger effect = lower value 0.78 | S. cerevisiae deletion strains, locus YNL153C, strain GIM3, stronger effect = lower value 0.838 | S. cerevisiae deletion strains, locus YNL233W, strain BNI4, stronger effect = lower value 0.584 | S. cerevisiae deletion strains, locus YNL250W, strain rad50, stronger effect = lower value 0.85 | S. cerevisiae deletion strains, locus YNL271C, strain bni1, stronger effect = lower value 0.8 | S. cerevisiae deletion strains, locus YNL298W, strain CLA4, stronger effect = lower value 0.548 | S. cerevisiae deletion strains, locus YNL307C, strain MCK1, stronger effect = lower value 0.266 | S. cerevisiae deletion strains, locus YNL322C, strain KRE1, stronger effect = lower value 0.87 | S. cerevisiae deletion strains, locus YNR052C, strain pop2, stronger effect = lower value 0.738 | S. cerevisiae deletion strains, locus YOL006C, strain TOP1, stronger effect = lower value 0.477 | S. cerevisiae deletion strains, locus YOL147C, strain pex11, stronger effect = lower value 0.695 | S. cerevisiae deletion strains, locus YOR070C, strain gyp1, stronger effect = lower value 0.873 | S. cerevisiae deletion strains, locus YOR083W, strain WHI5, stronger effect = lower value 0.825 | S. cerevisiae deletion strains, locus YOR106W, strain vam3, stronger effect = lower value 0.738 | S. cerevisiae deletion strains, locus YOR136W, strain idh2, stronger effect = lower value 0.853 | S. cerevisiae deletion strains, locus YOR144C, strain elg1, stronger effect = lower value 0.898 | S. cerevisiae deletion strains, locus YOR184W, strain ser1, stronger effect = lower value 0.458 | S. cerevisiae deletion strains, locus YOR265W, strain rbl2, stronger effect = lower value 0.912 | S. cerevisiae deletion strains, locus YOR290C, strain snf2, stronger effect = lower value 0.761 | S. cerevisiae deletion strains, locus YOR316C, strain cot1, stronger effect = lower value 0.85 | S. cerevisiae deletion strains, locus YPL051W, strain arl3, stronger effect = lower value 0.83 | S. cerevisiae deletion strains, locus YPL055C, strain LGE1, stronger effect = lower value 0.53 | S. cerevisiae deletion strains, locus YPL078C, strain atp4, stronger effect = lower value 0.791 | S. cerevisiae deletion strains, locus YPL106C, strain sse1, stronger effect = lower value 0.837 | S. cerevisiae deletion strains, locus YPL240C, strain hsp82, stronger effect = lower value 0.892 | S. cerevisiae deletion strains, locus YPL241C, strain CIN2, stronger effect = lower value 0.893 | S. cerevisiae deletion strains, locus YPR119W, strain clb2, stronger effect = lower value 0.917 | S. cerevisiae deletion strains, locus YPR163C, strain tif3, stronger effect = lower value 0.657 | S. cerevisiae deletion strains, locus YPR167C, strain met16, stronger effect = lower value 0.85 | S. cerevisiae deletion strains, strain wtn01, stronger effect = lower value 0.731 | S. cerevisiae strains, strain wild type, stronger effect = lower value 0.785
